# From ChEMBL document CHEMBL3988442, “University of Dundee, Small-Polar-MMV Screening Library” (2021)
# Out of some 69,000 compounds screened, about 1,000 (1.4%) showed an effect of 50% or more. The list comes from a sample in which strong results are over-represented; it also holds similar structures and randomly drawn compounds.
# System: Leishmania donovani
# Assay: Leishmania intramacrophage assay
# Format: functional, organism-based
# Design: scale not given: in the data most compounds retested in dose-response had high values
smiles,measurement,setting,value
OC(COCc1ccccc1Cl)CN1CCC(c2ccn[nH]2)CC1 (centres undefined),Percent Effect,30 µM,17.67%
O=C(Cc1csc(-c2ccsc2)n1)N1CCN(c2cnccn2)CC1,Percent Effect,30 µM,8.045%
Cc1cc(C(=O)N2CCn3cc(CN(C)C)nc3C2)no1,Percent Effect,"30.3 µM, […]",18.85%
CC(O)CN1CCN(C(=O)c2ccn(-c3ccc(F)cc3)n2)CC1 (centres undefined),Percent Effect,"30.3 µM, […]",-32.18%
Cn1ccc(C(=O)N2CCC(Cc3cnc4[nH]ccc4c3)CC2)n1,Percent Effect,"30 µM, 30.03 µM",27.84%
CO[C@@H]1CC[C@@H](N(C)C(=O)COc2ccc(F)cc2)[C@H]1O,Percent Effect,"30 µM, 30.03 µM",-20.57%
CCc1nn(-c2cc(Oc3cc(C)ccc3C)ncn2)c(N)c1C#N,Percent Effect,"30.3 µM, […]",55.59%
Cc1ccc(C)c(Oc2cc(-n3nc(C)c(C#N)c3N)nc(C)n2)c1,Percent Effect,"30.3 µM, […]",6.945%
CCc1nn(-c2cc(Oc3cc(C)ccc3C)nc(C)n2)c(N)c1C#N,Percent Effect,"30.3 µM, […]",18.36%
NCC(=O)N1CCCC(O)(CN2CCN(c3ccccc3)CC2)CC1 (centres undefined),Percent Effect,"30.3 µM, […]",24.84%
Cc1nc(CN2CCN(Cc3nccn3C)CC2)no1,Percent Effect,"30 µM, 30.03 µM",11.72%
Cc1nc(CNC(=O)N2CCN(c3ccc(Cl)cn3)CC2)no1,Percent Effect,"30.3 µM, […]",-6.718%
Cc1nc(CN2CCN(c3ccc(Cl)cn3)CC2)no1,Percent Effect,"30.3 µM, […]",51.54%
CSCCCN1CCN(c2ccc(Cl)cn2)CC1,Percent Effect,"30.3 µM, […]",30.03%
CS(=O)(=O)CCN1CCN(c2ccc(Cl)cn2)CC1,Percent Effect,"30.3 µM, […]",0.04205%
Clc1ccc(N2CCN(CCCN3CCCCC3)CC2)nc1,Percent Effect,"30.3 µM, […]",68.75%
O=C(NCCNc1ccc(C(F)(F)F)cn1)c1ccc(Br)cc1F,Percent Effect,"30 µM, 30.03 µM",-32.97%
CN(Cc1cn[nH]c1-c1ccc(F)cc1)C(=O)CCC1CC1,Percent Effect,"30.3 µM, […]",-4.143%
CCn1cc(CN2CCC(C3CCN(C)CC3)CC2)cc1C#N,Percent Effect,"30.3 µM, […]",8.451%
COc1ccc(/C=C/CN2CCCC3(C2)CN(C)C(=O)O3)cc1 (centres undefined),Percent Effect,"30.3 µM, […]",14.77%
COC[C@@]12CC[C@@H](N3CCOCC3)C[C@H]1CCN(c1cc(C)ccn1)C2,Percent Effect,"30.3 µM, […]",28.55%
CC(C)Cn1nc(-c2ccc(C(=O)O)cc2)cc1-c1ccc(F)cc1,Percent Effect,"30.3 µM, […]",41.19%
CCC(O)Cn1nc(-c2ccc(C(=O)O)cc2)cc1-c1cccc(F)c1 (centres undefined),Percent Effect,"30.3 µM, […]",29.44%
CCC(O)Cn1nc(-c2ccc(C(=O)O)cc2)cc1-c1ccc(F)cc1 (centres undefined),Percent Effect,"30.3 µM, […]",61.24%
Fc1cccc(N2CCc3ncnc(C4CC4)c3CC2)c1,Percent Effect,"30.3 µM, […]",15.99%
COCCCN1C(=O)CC[C@H]2CN(Cc3cc4ccccc4o3)CC[C@H]21,Percent Effect,"30.3 µM, […]",10.23%
CCN1CCC(NC(=O)NC2CCOc3ccc(Br)cc32)CC1 (centres undefined),Percent Effect,"30.3 µM, […]",1.839%
CN1CC(c2ccccc2)CC2(CCN(Cc3ncc[nH]3)CC2)C1 (centres undefined),Percent Effect,"30.3 µM, […]",16.63%
CCN1CC(c2ccccc2)CC2(CCN(Cc3ncc[nH]3)CC2)C1 (centres undefined),Percent Effect,"30.3 µM, […]",35.04%
c1ccc(C2CN(C3CC3)CC3(CCN(Cc4ncc[nH]4)CC3)C2)cc1 (centres undefined),Percent Effect,"30.3 µM, […]",51.92%
Cc1ccc(F)c(OC2(C(=O)O)CCN(C(=O)C3CCCC3)CC2)c1,Percent Effect,"30.3 µM, […]",24.64%
CCOC(C)c1nc(CN2CCN(Cc3cccnc3)CC2)cs1 (centres undefined),Percent Effect,"30.3 µM, […]",14.45%
Cc1nc(CN2C[C@@H]3CN(c4ncc(F)cn4)C[C@@H]3C2=O)cs1.O=C(O)C(F)(F)F,Percent Effect,"30.3 µM, […]",0.4282%
CN1CCC(N(CCc2ccccc2)C(=O)c2cc[nH]c2)CC1,Percent Effect,"30.3 µM, […]",69.36%
CN1CCC(N(CCc2ccccc2)C(=O)c2ccoc2)CC1,Percent Effect,"30.3 µM, […]",23.03%
CN1CCC(N(CCc2ccccc2)C(=O)c2ccc(CO)cc2)CC1,Percent Effect,"30.3 µM, […]",30.31%
C[C@H]1C(=O)NC[C@H]2CN(Cc3cccc(F)c3)C[C@H]21.O=C(O)C(F)(F)F,Percent Effect,"30.3 µM, […]",4.969%
Cc1cc(CN(C)C(=O)C2CCCN(C(N)=O)C2)no1 (centres undefined),Percent Effect,"30.3 µM, […]",-0.7168%
COc1cccc(CNc2cnn(C)c(=O)c2Cl)c1,Percent Effect,"30 µM, 30.03 µM",34.79%
COc1ccc(CNc2cnn(C)c(=O)c2Cl)cc1,Percent Effect,30 µM,56.65%
Cn1ncc(NCc2cccc(F)c2)c(Cl)c1=O,Percent Effect,30 µM,13.08%
Cn1ncc(NCc2cccc(COC(C)(C)C)c2)c(Cl)c1=O,Percent Effect,"30 µM, 30.03 µM",51.11%
Cn1ncc(NCc2cc(F)cc(F)c2)c(Cl)c1=O,Percent Effect,"30 µM, 30.03 µM",2.406%
CC(C)OCc1cccc(CNc2cnn(C)c(=O)c2Cl)c1,Percent Effect,30 µM,21.9%
COc1ncccc1CN1CC[C@]2(C[C@@H](OCc3ccccn3)CO2)C1.O=C(O)C(F)(F)F.O=C(O)C(F)(F)F.O=C(O)C(F)(F)F,Percent Effect,"30.3 µM, […]",-3.573%
Nc1nnnn1NCc1cccc(Cl)c1Cl,Percent Effect,"30.3 µM, […]",4.224%
O=C(CCc1ccsc1)N1CCCC(n2cncn2)C1 (centres undefined),Percent Effect,30 µM,18.97%
Cc1nccn1C1CCCN(C(=O)c2cccc(OCC(N)=O)c2)C1 (centres undefined),Percent Effect,30 µM,14.8%
COc1nccnc1N1CCC2(CC1)[C@H](O)C[C@@H]2OCCN(C)C,Percent Effect,"30.3 µM, […]",13.35%
c1csc(CCNc2nc(-c3ccncc3)nc3c2CCNCC3)c1,Percent Effect,"30.3 µM, […]",9.747%
O=C(Nc1cccc(F)c1)NC1CCN(Cc2ccncc2)CC1,Percent Effect,"30.3 µM, […]",20.9%
Cl.NC1CCc2nc(-c3ccncc3)nc(Nc3cccc(F)c3)c2C1 (centres undefined),Percent Effect,"30.3 µM, […]",64.39%
c1cc(-c2nc3c(c(NCCn4ccnn4)n2)CCNCC3)ccn1,Percent Effect,"30.3 µM, […]",24.72%
Cc1sc2c(C3CCNCC3)nc(Nc3cccc(F)c3)n2c1C.Cl,Percent Effect,"30.3 µM, […]",-10.63%
CNC(=O)c1cccc(CN2CCC(N(C)Cc3noc(C)n3)C2)c1 (centres undefined),Percent Effect,"30.3 µM, […]",-22.53%
CNc1cc(C2CCCN(S(=O)(=O)c3cn[nH]c3)C2)ccn1 (centres undefined),Percent Effect,"30.3 µM, […]",9.494%
CCN1CCN(C2CCN(Cc3c(C)noc3C)CC2)C1=O,Percent Effect,"30 µM, 30.03 µM",32.64%
CN(C)c1nc(N)nc(CN2CCCC2c2ccsc2)n1 (centres undefined),Percent Effect,"30.3 µM, […]",83.34%
Cc1nc(CN2CCCC2c2ccsc2)nc2ccccc12 (centres undefined),Percent Effect,"30 µM, 30.03 µM",47.19%
CCCc1noc(CN2CCCC2c2ccsc2)n1 (centres undefined),Percent Effect,"30 µM, 30.03 µM",16.77%
CN(C)c1nc(N)nc(CN2CCCC2c2cccs2)n1 (centres undefined),Percent Effect,"30.3 µM, […]",87.57%
CN(C)c1nc(N)nc(CN2CCCC(c3ccccc3)CC2)n1 (centres undefined),Percent Effect,"30.3 µM, […]",6.795%
Cc1cccc(C2CCCN2Cc2nc(N)nc(N(C)C)n2)c1C (centres undefined),Percent Effect,"30.3 µM, […]",37.96%
OC1(CNCCc2csc(-c3cccnc3)n2)CCNC1 (centres undefined),Percent Effect,"30.3 µM, […]",17.55%
CN1CCn2c(-c3cccc(F)c3)cnc2C12CCN(CC1CC1)CC2.O=C(O)C(F)(F)F.O=C(O)C(F)(F)F.O=C(O)C(F)(F)F,Percent Effect,"30.3 µM, […]",7.679%
CCc1cc(=O)[nH]c(-c2ccc(NCCc3ccc(O)cc3)nc2)n1,Percent Effect,"30.3 µM, […]",10.3%
Cc1nc(-c2ccc(NCCc3ccc(O)cc3)nc2)[nH]c(=O)c1C,Percent Effect,"30.3 µM, […]",67.3%
Cc1nc(CCNc2ccc(-c3nc(C)c(C)c(=O)[nH]3)cn2)cs1,Percent Effect,"30.3 µM, […]",-24.43%
CCOCC1c2c(cnn2CC2CC2)CCN1C(=O)c1ccncn1.O=C(O)C(F)(F)F (centres undefined),Percent Effect,"30.3 µM, […]",-17.31%
Cc1c(C(=O)NS(=O)(=O)c2ccc(F)cc2)cnn1CC(C)C,Percent Effect,"30.3 µM, […]",-23.8%
Cn1ncc2c(N3CCS(=O)(=O)CC3)nc(-c3cccnc3)nc21,Percent Effect,"30.3 µM, […]",31.77%
CC(C)N1CCCN(c2nc(-c3cccnc3)nc3c2cnn3C)CC1,Percent Effect,"30.3 µM, […]",93.98%
Cn1ncc2c(N3CCC3)nc(-c3ccncc3)nc21,Percent Effect,"30.3 µM, […]",7.019%
COc1ccccc1-c1csc(NC(=O)N2CCN(C)CC2C)n1 (centres undefined),Percent Effect,"30.3 µM, […]",9.878%
CCc1ccccc1CN1CC[C@@]2(O)CCN(S(=O)(=O)N(C)C)C[C@H]2C1,Percent Effect,"30.3 µM, […]",-14.75%
CCN(C)S(=O)(=O)NCC1CCCN(Cc2ccccc2F)C1 (centres undefined),Percent Effect,"30.3 µM, […]",-11.05%
Nc1ncc(C(=O)N2CCN(c3nccs3)CC2)cc1Cl,Percent Effect,"30.3 µM, […]",-4.984%
O=C(c1ccc(O)c(Cl)c1)N1CCN(c2nccs2)CC1,Percent Effect,"30.3 µM, […]",64.57%
O=C(c1cc(Cl)cc(Cl)c1)N1CCN(c2nccs2)CC1,Percent Effect,"30 µM, 30.03 µM",30.43%
CN(Cc1ccccc1C(F)(F)F)C(C(N)=O)c1ccccc1 (centres undefined),Percent Effect,"30.3 µM, […]",68.32%
CN(Cc1ccccc1F)C(C(N)=O)c1ccccc1 (centres undefined),Percent Effect,"30.3 µM, […]",11.08%
CC(C(N)=O)N(C)Cc1ccccc1C(F)(F)F (centres undefined),Percent Effect,"30.3 µM, […]",-40.32%
I.c1ccc(Sc2ccc3c(c2)OCO3)c(CNC2=NCCN2)c1,Percent Effect,"30.3 µM, […]",21.74%
Fc1ccc(Sc2ccccc2CNC2=NCCN2)cc1.I,Percent Effect,"30.3 µM, […]",50.51%
Fc1ccccc1Sc1ccccc1CNC1=NCCN1.I,Percent Effect,"30.3 µM, […]",29.36%
Cc1nnc([C@@H]2C[C@H]3CN(C(=O)c4sccc4C)C[C@H]3O2)[nH]1,Percent Effect,"30.3 µM, […]",16.44%
CN(Cc1cccnc1)[C@@H]1CN(C(=O)c2ccoc2)[C@@H]2CCCO[C@H]12.O=C(O)C(F)(F)F.O=C(O)C(F)(F)F,Percent Effect,"30.3 µM, […]",-5.312%
CN(Cc1cccnc1)[C@@H]1CN(C(=O)c2ccno2)[C@@H]2CCCO[C@H]12.O=C(O)C(F)(F)F.O=C(O)C(F)(F)F,Percent Effect,"30.3 µM, […]",75.56%
CN(Cc1cccnc1)[C@@H]1CN(C(=O)CC2CC2)[C@@H]2CCCO[C@H]12.O=C(O)C(F)(F)F.O=C(O)C(F)(F)F,Percent Effect,"30.3 µM, […]",-10.3%
Cn1ccnc1-c1noc(NCc2ccc(Cl)cc2)n1,Percent Effect,"30.3 µM, […]",-1.294%
Cc1cc(C)nc(NC(=O)NCCCSc2nncn2C)n1,Percent Effect,"30.3 µM, […]",12.59%
Cc1ccccc1-n1cnc(Cl)c1C(=O)O,Percent Effect,"30.3 µM, […]",51.36%
O=C(O)c1c(Cl)ncn1-c1cccc2ccccc12,Percent Effect,"30.3 µM, […]",32.69%
O=C(O)c1c(Cl)ncn1-c1ccccc1,Percent Effect,"30.3 µM, […]",42.23%
CN(C)C1CCC2(CCN(Cc3nccn3C)CC2)c2ccccc21.O=C(O)C(F)(F)F.O=C(O)C(F)(F)F (centres undefined),Percent Effect,"30.3 µM, […]",15.24%
c1cncc(CN2CCC(NCCc3ccc4c(c3)OCO4)CC2)c1,Percent Effect,"30.3 µM, […]",21.95%
COc1cccc(-c2cc(C(=O)NCCCn3nc(C)cc3C)[nH]n2)c1,Percent Effect,"30.3 µM, […]",35.19%
COc1cccc(-c2cc(C(=O)NCCCC(F)(F)F)[nH]n2)c1,Percent Effect,"30.3 µM, […]",24.25%
COc1cccc(-c2cc(C(=O)NCCCn3cnnc3)[nH]n2)c1,Percent Effect,"30.3 µM, […]",50.06%
